The source of these data is ChEMBL document CHEMBL4513216, “Probing the Open Global Health Chemical Diversity Library for Multistage-Active Starting Points for Next-Generation Antimalarials” (ACS Infect Dis, 2020).

The whole screen tested about 68,000 compounds, of which about 2,700 (4%) showed an effect of 50% or more. The full list was thinned out, with strong results kept by preference.

The assay has as its system Plasmodium berghei. Kind of assay: Screen against P. berghei liver stage (PbLuc), transformed with Luciferase, at 2uM. Type of assay: functional, HepG2. The following applies: tested at 2 uM.
Consider `Cc1cc(CNC(=O)N2CCN(Cc3ccccc3)C[C@H]2C)on1`, for which the INHIBITION amounted to -4.53%.
The figure for `CCn1cc(NC(=O)NC2CCCc3c2cnn3CCO)cn1` (stereo not given) is 56.57%; for `CCOC(=O)N1CCN(C(=O)C2Cc3ccccc3CN2C)CC1` (stereo not given) it is -55.24%.
`CC(=O)N1CCC(N2CCN3C(=O)N(Cc4ccccn4)C[C@H]3C2)CC1`: the INHIBITION is listed as 37.54%.
Next, `O=C(O)c1cc(-c2cccs2)nc2c(Br)cnn12`: -11.83%.
The figure for `Cc1ccc(Oc2ncccc2C(=O)O)c(C)c1` is 50.61%.
As for `Cc1cccc(CN2C(=O)C[C@H]3[C@@H]2CCN3Cc2ccccn2)n1`, the INHIBITION was -11.91%.
On to `O=C(N[C@@H]1CCN(Cc2cc3ccccc3s2)C[C@H]1O)c1cccnc1`, for which the INHIBITION is recorded as 60.35%.
For the compound `O=C(c1ccco1)N1CC[C@@H]2O[C@H](COCCN3CCCC3)CC[C@@H]21`, the INHIBITION was 15.88%.
`COc1ccc(OC)c(C2CCN(c3ccc4cc[nH]c4n3)C2)c1` (stereo not given): the INHIBITION was 29.98%.
For the compound `CN1C(=O)Cc2cc(-c3csc(CCN4CCOC4=O)n3)ccc21`, the INHIBITION turned out to be -35.62%.
In the case of `CCOCC(=O)N1C[C@H]2CN(CC3CC3)C(=O)[C@H]2C1`, the INHIBITION is listed as -3.65%.
For `O=C(Nc1ccc(F)cc1)N(CCC(F)(F)F)C[C@H](O)CO`, the INHIBITION is given as 5%.
Take `Cc1ccc(CN2C[C@H](OCC3CCOCC3)[C@H]3COC[C@H]32)o1`: the INHIBITION is 18.32%.
Next, `Cc1ccc2nc(CN(C)Cc3n[nH]c4c3CCCCC4)[nH]c2c1C`: -17.01%.
Turning to `CCn1cnnc1CCNC(=O)c1ccc(Br)cc1F`, the INHIBITION is recorded as -13.8%.
The figure for `Cc1cc(C)cc(NC(=O)N(CCC#N)CCCN(C)C)c1` is 53.81%; for `O=C(c1cc(-c2ccco2)nc2c(Cl)cccc12)N1C[C@H]2CNC[C@H]2C1` it is 35.46%.
Consider `Cc1ccc(CNC(=O)NC2CCCN(c3ncccn3)C2)n1C` (stereo not given), for which the INHIBITION was found to be 30.83%.
In the case of `Cc1cc(NC(=O)CN2CCCC2c2c(C)nn(C)c2C)on1` (stereo not given), the INHIBITION is given as 26.76%.
Next, `O=C(NCCCO)C1(N2CCCCC2)Cc2ccccc2C1`: -118.83%; `CCn1cc(NC(=O)NCc2ccc(CN3CCOCC3)cc2)cn1`: 17.39%; `COCCNC(=O)C(C)n1nc(-c2ccc(C)o2)cc(N)c1=O` (stereo not given): -21.09%.
Consider `Cc1ccc(CN2CCCC3(CCN(Cc4ccoc4)CC3)C2)cc1`, for which the INHIBITION is listed as 78.88%.
For `c1ccc(Cn2cc(CNCC3CCCN3c3cccnn3)cn2)cc1` (stereo not given), the INHIBITION turned out to be 62.46%.
For the compound `CCN(CC)c1ncc(Cl)c(C(=O)NC2CC2)n1`, the INHIBITION is on record as 26.8%.
Regarding `O=C(O)CN1CCC(F)(F)C2(CCN(c3ccccc3)C2)C1` (stereo not given), the INHIBITION was -21.78%.
With `O=C(CCc1cccc(Cl)c1)NS(=O)(=O)Cc1ccon1`, the INHIBITION is 41.05%.
`COc1cccc2c1CCC2NC(=O)NCc1csc(N(C)C)n1` (stereo not given): the INHIBITION worked out at -57.02%.
As for `Cc1nc(CN2CCCC(N(C)Cc3nnc(C4CC4)o3)C2)no1` (stereo not given), the INHIBITION is -10.47%.
For the compound `Cc1cccc(CN2C(=O)CCC23CCN(C(=O)c2ccco2)CC3)c1`, the INHIBITION was 70.48%.
Regarding `CC(C)c1cc(C(=O)NCC2CCCN(C(C)C)C2)n(C)n1` (stereo not given), the INHIBITION amounted to 48.04%.
With `O=C(Nc1ncn(CC(=O)N2CCCCCC2)n1)C1CCCC1`, the INHIBITION is recorded as 35.23%.
With `O=C1CO[C@@H]2CNC[C@H]2N1CC1CC1`, the INHIBITION is on record as 27.61%.
Take `Cc1nc(CC(C)C)cc(C(=O)N2C[C@@H](CN(C)C)[C@@H](CO)C2)n1`: the INHIBITION was 3.46%.
Regarding `CCC[C@@H]1CN(Cc2ccc(C(F)(F)F)nc2)C[C@H]1C(=O)O`, the INHIBITION came out at 21.97%.
The figure for `O=C(Nc1nnn[nH]1)c1ccc(I)c(F)c1` is 15.2%; for `CCC[C@H]1CN(S(=O)(=O)c2ccccc2)C[C@@H]1N` it is 24.12%.
In the case of `Cc1nccn1CCC1CCCCN1Cc1cnc(N(C)C)nc1` (stereo not given), the INHIBITION was -4.51%.
With `Cc1cnc(N2C[C@H]3CN(Cc4csc(C)n4)C(=O)[C@H]3C2)nc1`, the INHIBITION is reported as 22.18%.
For the compound `O=C1C[C@H]2[C@@H](CCN2C(=O)c2cscn2)N1Cc1cccnc1`, the INHIBITION was -12.98%.
For the compound `O=C(c1ccc(NC2CC2)nc1)N1CCC(Nc2cccnn2)CC1`, the INHIBITION is reported as 22.1%.
Regarding `Cn1cc(CNC(=O)c2cc3c(s2)CCCCC3)cn1`, the INHIBITION is given as 36.66%.
As to `COC(=O)C(C)(C)NC(=O)C1CC(=O)N(CC(F)(F)F)C1` (stereo not given), the INHIBITION was found to be 54.62%.
As for `CC(C)NC(=O)CC(C)NCc1ccc(F)cc1Cl` (stereo not given), the INHIBITION is listed as 40.64%.
With `CN(C)S(=O)(=O)N1CCOC(c2cccc(-c3cncnc3)n2)C1` (stereo not given), the INHIBITION amounted to -12.93%.
Turning to `CCn1c(C)nnc1CN(C)C1CCN(CCn2cccn2)C1` (stereo not given), the INHIBITION is recorded as -53.72%.
For `Cc1oc(CN(C)C(=O)c2ccc(C(F)(F)F)cc2)cc1C(=O)O`, the INHIBITION is 40.4%.
Consider `CN(Cc1ccco1)[C@@H]1CN(Cc2ccoc2)C[C@@H]2CCCO[C@@H]21`, for which the INHIBITION worked out at -11.13%.
Regarding `COc1ccc(CCNC(=O)N2CCN(C)[C@@H]3CS(=O)(=O)C[C@@H]32)cc1`, the INHIBITION is 43.44%.
For the compound `c1ccc2c(c1)C(NC1CCCC1)CC21CCNCC1` (stereo not given), the INHIBITION amounted to 53.81%.
Regarding `CC(C(=O)NCc1ccnc(OC2CCCC2)c1)n1cncn1` (stereo not given), the INHIBITION was -5.34%.
Consider `CS(=O)(=O)NCc1cc(=O)n2c(n1)CN(CC1CC1)CCC2`, for which the INHIBITION is 33.12%.
Take `Cc1nc(N(C)C)nc(N(C)Cc2cnccn2)c1C`: the INHIBITION was 20.29%.
In the case of `COCCNC(=O)Nc1ccc(-c2nc(C(C)C)no2)cc1`, the INHIBITION worked out at 58.53%.
Regarding `CS(=O)(=O)NCCNCc1ccc(Br)s1`, the INHIBITION is 21.24%.
For `Cc1cc(C(F)(F)F)nc(N2CCN(Cc3nccn3C)CC2)n1`, the INHIBITION was found to be 10.91%.
`Cc1nn(C)c(C)c1C1CCCN1Cc1cccc(OCC(N)=O)c1` (stereo not given): the INHIBITION was determined as 35.94%.
Regarding `Cc1cc(C)c(C(=O)N2CCc3c(ncn3CCc3ccccc3)C2)[nH]1`, the INHIBITION was 0.51%.
For `O=C(Nc1ccccc1)c1nn(C2CCS(=O)(=O)C2)c2c1CCCC2` (stereo not given), the INHIBITION is on record as 73.37%.
For `Cn1c2ccc(F)cc2c2ncn(CCN3CCOCC3)c(=O)c21`, the INHIBITION is on record as -2.5%.
Next, `Cc1cc(NC(=O)CN(C)CC2CCCN2c2cccnn2)n(C)n1` (stereo not given): 51.03%.
Next, `Cc1cccc(N(CCC(N)=O)CC(=O)NC2CCCC2)c1`: -22.8%; `COCCn1cncc1CN1CCCC(C(=O)Cc2ccccc2)C1` (stereo not given): 58.09%.
With `COc1cccc(-c2n[nH]cc2-c2nc(CC3CCN(C)CC3)no2)c1`, the INHIBITION is given as 38.67%.
For the compound `CN1[C@@H](CCC(=O)NCc2ccc(F)cc2)CNC(=O)[C@H]2NCC[C@H]21`, the INHIBITION was determined as 4%.
As for `O=C1CC(NS(=O)(=O)c2ccc(Cl)cc2)CN1` (stereo not given), the INHIBITION was determined as 87.53%.
As to `CCn1cnnc1CNC(=O)N(C)Cc1ccc2c(c1)OCO2`, the INHIBITION is reported as -19.35%.
`O=C(CN1CCC(C(=O)c2cc(F)ccc2F)CC1)NC1CCCC1`: the INHIBITION was -21.84%.
With `CC(NC(=O)N1CCCN(CC(F)F)CC1)c1ccco1` (stereo not given), the INHIBITION is given as 1.06%.
Regarding `CN(C)c1ncc(CNC2CC(=O)N(CCc3cccc(Cl)c3)C2)s1` (stereo not given), the INHIBITION came to 35.26%.
`Cc1nn2cccnc2c1C(=O)N1CCCC(n2cccn2)C1` (stereo not given): the INHIBITION was -21.72%.
Next, `CN(Cc1ccccn1)C(=O)C(c1ccccc1)N1CCSCC1` (stereo not given): 19.48%; `CCC(C)(C)n1nnnc1C(c1cccs1)N1CCc2ccccc2C1` (stereo not given): 36.24%.
The figure for `CN(C)CC(=O)N1Cc2nc(C(=O)NCc3ccccc3)oc2C1` is 16.4%; for `Cc1cc(NC(=O)CN2CCN(c3nccs3)C(C)C2)no1` (stereo not given) it is -2.82%; for `CCC(=O)NCCc1cc(N2CCN(C(C)=O)CC2)nc(C2CC2)n1` it is -28.81%.
With `CNC(=O)c1nc(CN2CCOC(CCCC(C)C)C2)no1` (stereo not given), the INHIBITION was -65.52%.
Consider `c1cc(-c2cnccn2)cc(-c2ccn(CCN3CCCC3)n2)c1`, for which the INHIBITION was 6.07%.
The figure for `O=C(c1cc(CC2(NCC3CCCCC3)COC2)no1)N1CCCCC1` is 54.01%.
The figure for `CNc1ccnc(N2C[C@H]3CC[C@@H](C2)N(CCOC)C3=O)n1` is 40.51%; for `O=C(CCc1ccccc1F)NS(=O)(=O)c1ccc2c(c1)OCCO2` it is 7.71%; for `CC(=O)c1ccc(CNC(=O)c2cc(C#N)cn2C)nc1C` it is -2.44%.
In the case of `Cc1noc(C)c1CN(C)C(=O)c1ccc(C(N)=O)nc1`, the INHIBITION is 17.31%.
In the case of `CCN(Cc1ccoc1)C(=O)C1CN(C(=O)OC(C)(C)C)C1`, the INHIBITION turned out to be 52.03%.
As for `Cc1cccc(NC(=O)c2nn(C3CCS(=O)(=O)C3)c3c2CCCC3)n1` (stereo not given), the INHIBITION came to 9.29%.
As to `CCc1[nH]c2c(CNC(=O)C3CCC(=O)NC3)cc(C)cc2c1C` (stereo not given), the INHIBITION is given as 11.37%.
In the case of `Cc1ccc(NC2CCN(C(=O)CN(C)C3CC3)CC2)nn1`, the INHIBITION came to 21.31%.
As for `Cc1cc(F)ccc1N1CCC(N2C[C@@H](CN(C)C)[C@@H](CO)C2)CC1`, the INHIBITION is given as 35.54%.
On to `CC(C)(C)OC(=O)NC1CCCN(Cc2cccs2)C1` (stereo not given), for which the INHIBITION worked out at 1.08%.
`Cc1nc([C@H]2C[C@@H]3CCN(Cc4cnn(C)c4)C[C@H]3O2)sc1C`: the INHIBITION was -19.14%.
In the case of `CCCC(=O)N1CCC(C(=O)NCCN2CCC(C)CC2)CC1`, the INHIBITION is reported as 20.43%.
Next, `Cc1nc(C)c(C(=O)N2CCCc3c(F)cccc32)o1`: 54.77%.
As for `CC(C#N)CNS(=O)(=O)c1ccc(Br)c(F)c1` (stereo not given), the INHIBITION was determined as 64.21%.
Consider `COCc1ncc(CN2CCC3(CCC(=O)N(CC(C)O)C3)CC2)cn1` (stereo not given), for which the INHIBITION came to -40.15%.
On to `Cc1ccc(C(=O)N2CCN(Cc3ccc(C#N)cc3)CC2)n1C`, for which the INHIBITION was 28.18%.
For the compound `CC(C)(Oc1ccc2c(c1)CCCC2=O)C(=O)NCc1ccco1`, the INHIBITION is recorded as 15.88%.
Next, `Cc1nc(N2CCN(C)CC2)ncc1C(=O)N1CC[C@](C)(O)[C@H](C)C1`: -5.13%.
Consider `C[C@H](c1ccc(F)cc1)n1c(C2CCN(C)CC2)n[nH]c1=O`, for which the INHIBITION is 72.05%.
As to `O=C(C1CNCCO1)N1CCCC(c2ccccc2)(c2ccccc2)C1` (stereo not given), the INHIBITION is 42.2%.
For the compound `Cc1cc(CS(=O)(=O)c2ccccc2)no1`, the INHIBITION was found to be 58.69%.
Regarding `Cc1nnc(N2CC[C@@H](OCC3CC3)[C@@H](Cc3ccccc3)C2)s1`, the INHIBITION is on record as 1.74%.
Next, `COC[C@]12COC[C@H]1CN(C(=O)C1CC(F)(F)C1)C2`: -22.65%.
As to `CCOC(=O)CC(C)Nc1nc(C2CCCC2)nc2c1cnn2C` (stereo not given), the INHIBITION is 57.64%.
Next, `COc1ccc(N2CCC(N(C)C(=O)C(C)SC)CC2)cc1` (stereo not given): 27.5%.
